Laboratory results as given in ChEMBL document CHEMBL1157539, “Thousands of chemical starting points for antimalarial lead identification” (Nature, 2010).

The molecules below were run on HepG2 (assay: GSK_TCMDC: Percent inhibition of human HepG2 cell line. Test compounds present at 10uM.).
Format: functional

SMILES | Inhibition [%]
CCCCCn1c(Sc2ccc(C#N)c([N+](=O)[O-])c2)nnc1-c1ccccc1 | 22
Cc1ccc(C)c(NC(=O)NCCNc2ccnc(Nc3ccc(F)cc3)n2)c1 | 21
Cc1ccccc1C1CCN(c2ccc(NC(=O)c3ccc(Cl)nc3)cc2)CC1.O=C(O)C(F)(F)F | 43
CN(C)C(CNC(=O)c1cc(-c2ccncc2)c(-c2cc3ccccc3[nH]2)o1)c1ccccc1.O=C(O)C(F)(F)F (stereo not given) | 3
COc1cc(C(=O)Nc2ccc3nc(N4CCN(C)CC4)cc(C)c3c2)cc(OC)c1OC | 18
c1ccc(CNc2nc(NCCc3c[nH]cn3)nc(NCc3cccc4ccccc34)n2)cc1 | 9
CCN(CC)CCN(Cc1ccc(-c2ccc(C(F)(F)F)cc2)cc1)C(=O)Cn1c(CCc2cc(F)c(F)cc2F)nc(=O)c2ccccc21.O=C(O)C(O)C(O)C(=O)O | 39
CCOc1ccc(C(C)NC(=O)C2COc3ccccc3O2)cc1OCC (stereo not given) | 0
O=C(O)C(F)(F)F.c1ccc2[nH]c(-c3ccc(-c4ccc(CN5CCCCC5)cc4)cc3)nc2c1 | 27
CCN(CC)CCNc1ccnc2ccc3ccccc3c12 | 5
Cc1cc(N2Cc3ccccc3C2)nc(Nc2cccc(C#N)c2)n1 | 6
CCN(CC)CCN(Cc1ccc(-c2ccc(C(F)(F)F)cc2)cc1)C(=O)Cn1c(CCc2ccc(F)c(F)c2)cc(=O)c2ccccc21.O=C(O)C(O)C(O)C(=O)O | 23
O=C(Nc1cccc(-c2ccc(-c3nc4cc(F)ccc4[nH]3)cc2)c1)c1csnn1 | 22
N=C(N)NN=CC(=O)Nc1ccc(Cl)c(C(F)(F)F)c1 | 0
Fc1ccccc1-c1cc(Nc2ccncc2)nc(-c2cccnc2)n1 | 91
Cc1ccc2sc(N(CCCn3ccnc3)C(=O)c3ccco3)nc2c1C.Cl | 9
CCOC(=O)NC1=NC(=N)N(OCCCOc2cc(Cl)c(Cl)cc2Cl)C(C)(C)N1 | 63
CC1(C)N=C(N)N=C(N)N1c1ccc(Oc2ccc(Cl)cc2)c(Cl)c1 | 13
CCC1CN2CCc3c([nH]c4ccc(OC)cc34)C2CC1CC1NCCc2cc(OC)c(OC)cc21.Cl (stereo not given) | 17
FC(F)(F)c1ccc(-c2cncc(-c3ccc(C(F)(F)F)cc3)n2)cc1 | 9

SMILES | Inhibition [%]
Cc1cccc2nc(-c3cccc(-c4cccc(NC(=O)CNc5ccc(C(N)=O)cc5)c4)c3)[nH]c12 | 15
COc1cc2nc(N3CCC(CNC(=O)c4ccc(-c5ccc(-c6noc(C)n6)cc5)cc4)CC3)nc(N)c2cc1OC | 96
CC(=O)Oc1cc(OCc2ccccc2)c(OC(C)=O)c(OCc2ccccc2)c1 | 11
CC1(C)N=C(N)N=C(NOCc2ccc(Cl)c(Cl)c2)N1 | 5
CCNc1cc(C(=O)N[C@@H](Cc2ccccc2)[C@H](O)CNCCc2ccccc2)cc(N2CCCC2=O)c1.O=C(O)C(F)(F)F | 0
CCc1ccc(CN2CCC(NC(=O)c3ccc(-c4ccc(N(C)C)cc4)s3)CC2)cc1.O=C(O)C(F)(F)F | 52
O=C(CCc1c[nH]cn1)Nc1cccc(-c2cccc(-c3nc4cc(C(F)(F)F)ccc4[nH]3)c2)c1 | 17
Cc1cnccc1/C=C/c1cccc(OCCCN2CCc3ccc(S(C)(=O)=O)cc3CC2)c1 | 1
C=CCc1cc(Cc2cnc(N)nc2N)cc(CCC)c1OC | 3
CCN(CCS(C)(=O)=O)Cc1ccc(-c2ccc3ncnc(Nc4ccc(OCc5cccc(F)c5)c(Cl)c4)c3c2)o1.Cc1ccc(S(=O)(=O)O)cc1 | 5
CCn1c(-c2nonc2N)nc2c(-c3ccccc3)ncc(OCCCNCCCN3CCOCC3)c21.O=C(O)C(F)(F)F | 28
Cc1cc(C)n2nc(C(=O)Nc3cc(C(F)(F)F)ccc3N3CCOCC3)nc2n1 | 2
CC(C)C(=O)NC(Nc1ccc([N+](=O)[O-])cc1)C(Cl)(Cl)Cl (stereo not given) | 7
Cl.O=C(CNC1=NCCN1)Nc1ccc(NC(=O)Nc2ccc(NC(=O)CNC3=NCCN3)cc2)cc1 | 0
CC(=O)N1N=C(c2[nH]c3ccc(Br)cc3c2C)OC1c1ccccc1 (stereo not given) | 8
CC(=O)Nc1cccc(Nc2nccc(-c3c(-c4cccc(NC(=O)c5c(F)cccc5F)c4)nn4ncccc34)n2)c1 | 83
CC(C)N1CCC(N(Cc2ccc(-c3ccc(C(F)(F)F)cc3)cc2)C(=O)Cn2c(SCc3cccc(F)c3F)cc(=O)c3ccccc32)CC1.O=C(O)C(O)C(O)C(=O)O | 52
O=C(/C=C/c1ccc(Cl)c(Cl)c1)NCCCCCN1CCC(NC(=O)Nc2ccc(F)c(F)c2)CC1 | 24
COc1ccc(Br)cc1C1C2C(=O)N(c3ccc(Br)cc3)C(=O)C2C2(C(=O)O)CC(OCc3ccccc3)CN12 (stereo not given) | 16
CCOP(=O)(OCC)c1ccc(OC)c(-c2ccc[nH]2)c1 | 0
